Source: PubChem
The list is not random: actives were taken first. Their share in the collection is about 18%.
Six1-Eya2 blk: Six1/Eya2 interaction inhibition; activity change, % (test concentration not listed); AlphaScreen GST-Six1/His-Eya2 binding, biochemical; hits give low values; 0.56% of 360,000 active; AID 651725; Q15475+O00167; in the data active = activity change below about -65%; inconclusive = mostly about -30% to -63%
Target sequence (O00167 whole entry, looked up): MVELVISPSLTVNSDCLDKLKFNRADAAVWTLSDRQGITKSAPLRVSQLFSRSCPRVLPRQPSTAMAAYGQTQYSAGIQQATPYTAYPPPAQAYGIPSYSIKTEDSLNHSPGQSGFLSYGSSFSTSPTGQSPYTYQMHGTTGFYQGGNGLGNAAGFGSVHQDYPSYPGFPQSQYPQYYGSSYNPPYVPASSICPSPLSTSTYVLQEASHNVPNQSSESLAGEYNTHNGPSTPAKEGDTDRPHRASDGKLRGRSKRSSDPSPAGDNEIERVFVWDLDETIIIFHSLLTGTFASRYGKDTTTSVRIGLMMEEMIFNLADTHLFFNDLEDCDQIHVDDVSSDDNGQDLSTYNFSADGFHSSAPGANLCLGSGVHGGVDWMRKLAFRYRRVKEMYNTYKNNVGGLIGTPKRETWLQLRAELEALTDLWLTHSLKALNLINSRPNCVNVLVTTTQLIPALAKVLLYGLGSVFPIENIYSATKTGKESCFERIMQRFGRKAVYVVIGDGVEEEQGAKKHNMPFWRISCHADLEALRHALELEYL
Target sequence (Q15475 whole entry, looked up): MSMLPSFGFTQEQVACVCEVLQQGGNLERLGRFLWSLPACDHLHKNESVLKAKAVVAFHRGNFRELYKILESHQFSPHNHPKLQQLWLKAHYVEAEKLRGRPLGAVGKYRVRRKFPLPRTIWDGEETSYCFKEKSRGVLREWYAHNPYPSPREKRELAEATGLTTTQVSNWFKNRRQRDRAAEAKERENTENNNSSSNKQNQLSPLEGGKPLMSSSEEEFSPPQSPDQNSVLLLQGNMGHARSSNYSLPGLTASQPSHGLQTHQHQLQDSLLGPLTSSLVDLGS
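AlphaScreen with GST-Six1 and His-Eya2 (5X mix: 250 nM and 500 nM), glutathione donor and nickel acceptor beads; buffer 50 mM Tris pH 8.0, 300 mM NaCl, 1 mM TCEP; 1 h at 37 C in the dark.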
TDP1 cell CPT: growth inhibition of DT40 Tdp1-/-;hTDP1 cells with camptothecin (screen for TDP1 inhibitors); chicken DT40 Tdp1-/-;hTDP1 cells + 20 nM CPT, ATP luminescence, 48 h; Potency, µM (highest dose often 46.2 µM), actives largely listed as inhibitors; 12% of 420,000 active; AID 686979; note: nearly all actives have a fitted effect of over 55% in size
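Cell growth measured by CellTiter-Glo luminescence after a minimum 48 h, 37 C compound exposure with 20 nM CPT in Tdp1-knockout DT40 cells stably expressing hTDP1, seeded 400/well; qHTS titration format.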
DT40 TDP1 no CPT: qHTS for Inhibitors of human tyrosyl-DNA phosphodiesterase 1 (TDP1): qHTS in cells in absence of CPT; DT40 Tdp1-/- hTDP1 cells, no CPT, ATP luminescence, 48 h; Potency, µM (doses to about 46.2 µM), usual class: inhibitors; 15% of 420,000 active; AID 686978, 2013; note: nearly all actives have a fitted effect of over 55% in size
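Seeded 400 DT40-hTDP1 cells/well (vehicle DMSO, no 20 nM CPT); pinned compounds; ≥48 hr at 37 °C; CellTiter-Glo luminescence as viability measure.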
CtBP-E1A blk: blocks the CtBP interaction with E1A; AlphaScreen GST-E1A/His-CtBP binding, 1536-well; hits give low values; activity change, % (no concentration beside the values); 0.49% of 340,000 active; AID 651724; in the data active = activity change below about -65%; inconclusive = mostly about -30% to -63%
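Steps: dispense buffer (Tris pH 8.0, NaCl 300 mM, TCEP 1 mM, BSA, Tween 20); add 5X protein mix (GST-E1A, His-CtBP, 125 nM each); pin 23 nL compound; 2 h at 37 °C, dark; add 5X beads (50 ug/mL); 1 h; read.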
TDP1 block: blocks human tyrosyl-DNA phosphodiesterase 1 | Potency, µM (titrated, usually from 130 µM), actives largely listed as inhibitors | Q9NUW8 | AID 485290 | recombinant TDP1, AlphaScreen DNA substrate cleavage | 0.28% of 350,000 active; note: nearly all actives have a fitted effect of over 40% in size
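AlphaScreen read-out: signal falls as enzyme removes the 3' tyrosine-FITC from a 5'-biotinylated DNA oligo (15 nM, 5 min, RT). Enzyme was E. coli-made recombinant Tdp1 at 1 nM, exposed to compound for 15 min beforehand; beads 10 ug/ml, 10 min.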
IL-1B inflam inh: blocks inflammasome-driven IL-1 beta release; 4.7% of 360,000 active; activity change, % at 57.5 µM; THP-1 LPS/ATP IL-1B secretion, AlphaLISA, 16 h; hits give low values; AID 743279; in the data active = activity change below about -50%; inconclusive = mostly about -30% to -49%
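Secreted IL-1B measured by AlphaLISA bead assay after 16 h compound exposure of THP-1 cells; compounds (final up to 57.5 uM) added 1 h before LPS (250 ng/mL) and ATP (1.25 mM) stimulation; lower signal means less secretion.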
Hits are given with their value; - = inactive; ? = inconclusive; . = not tested or not shown; [ ] = dose if it differs, or a comment. Unless noted, calls come from the whole dose curve; as a rule, active = well fitted curve in the direction sought with a large enough effect; inconclusive = small, poorly fitted or top-dose-only effect, or another doubt; inactive = no such curve, though single readings can be large; an effect the other way counts as inactive or inconclusive.

SMILES	Six1-Eya2 blk	TDP1 cell CPT	DT40 TDP1 no CPT	CtBP-E1A blk	TDP1 block	IL-1B inflam inh
COCCn1cc(C(=O)c2cc(Br)ccc2O)cc(C#N)c1=O	-	?	?	-	-	-
O=C(NCc1ccccc1)c1ccc2c(c1)N(Cc1ccccc1)C(=O)c1ccccc1S2(=O)=O	.	-	?	.	-	.
COc1ccc(Cn2nnnc2C(C(C)C)N2CCN(c3ccccc3OC)CC2)cc1 (configuration not stated)	-	29µM	23µM	-	-	-
O=C(N/N=C/c1ccccn1)c1ccc(Br)o1	-66	?	?	-75	-	-
CCOc1ccc(CNC(=S)N/N=C/c2cccnc2)cc1	-	?	-	-	-	-
Fc1ccc(CCNC(=S)Nc2ccc(F)cc2)cc1	-	?	18.4µM	-	-	-
O=C(NCNC(=O)c1ccccc1)c1ccccc1	-	-	-	-	-	-
CCc1ccc2c(c1)C(c1ccncc1)=NNC(c1ccccc1)=N2	-	-	?	.	-	-
COc1ccc(C(=O)CSc2nnc(CNc3ccc(F)cc3)o2)cc1	-	-	?	-	-	-
CCn1c(SCC(=O)NCc2ccco2)nnc1-c1cccs1	-	-	-	-	50.1µM	-
COc1ccc(CCN2C(=O)C3C4CCC(C4=C(C)C)C3C2=O)cc1OC (configuration not stated)	-	?	8.2µM	-	-	-
COc1ccc(C(C)(O)c2nc(-c3cccc(C(=O)O)c3)cs2)cc1 (configuration not stated)	-	-	-	-	.	-
CCCCN1C(=O)C(=O)N(CC(=O)Nc2ccc(OC(F)(F)F)cc2)C1=O	-	?	-	-	-	-
N#Cc1ccc(-c2nc3c4ccccc4ccn3c2Cc2ccsc2)cc1	-	13µM	13µM	-	.	-
O=c1c(-c2ccccc2)nc2cncnc2n1C1CC1	.	-	-	.	.	.
Cc1cc(C)c(S(=O)(=O)/N=C2/C=C(SCC(=O)O)C(=O)c3ccccc32)cc1C	-	1.8µM	1.8µM	-	-	?
COCCCNC(=S)N1CCN(c2nc(C)nc3sc4c(c23)CCCC4)CC1	-	16µM	?	-	.	-
Cc1ccc(NC(=O)CCNC(=O)Cn2ccc3ccccc3c2=O)cc1F	-	-	?	-	-	-
OC(CCc1ccncc1)c1ccccc1 (configuration not stated)	-	-	-	-	-	-
COc1ccc(N2C(=O)CC(N3CCC(O)(c4ccc(Br)cc4)CC3)C2=O)cc1 (configuration not stated)	-	18.4µM	?	-	-	-
CN(C)S(=O)(=O)c1ccc(N2CCN(S(=O)(=O)c3ccc(F)cc3)CC2)c(Cl)c1	-	18µM	18µM	-	-	-
O=C(Nc1cc(-c2ccccc2)cs1)c1ccco1	-	?	15µM	-	-[0.505 µM]	-
Cc1ccc(S(=O)(=O)n2nc(OC(=O)c3c(F)cccc3Cl)cc2N)cc1	-	-	-	-	-	-
CCCCOc1ccc(C(=O)NCc2nnnn2-c2ccc(C)c(C)c2)cc1	.	16µM	?	.	-	.
Cc1ccc(S(=O)(=O)N2CCN(CC(=O)Nc3ccc(N4CCOCC4)cc3)CC2)cc1C	-	-	-	-	-	-
Cc1sc2ncnc(SCC(=O)Nc3nc(-c4ccc(F)c(F)c4)cs3)c2c1C	-	-	20.6µM	.	-	-
CC(C)(C)OC(=O)N(Cc1ccccc1)Cc1ccccc1OCc1cccc(NC(=O)c2ccccc2)c1	-	16µM	16µM	-	.	-
Cc1nc2cc(NC(=O)CS(=O)(=O)c3ccc(F)cc3)ccc2s1	-	?	?	-	.	-
Cc1ccc(C(=O)NCc2ccc3c(c2)CCN3C(=O)c2ccc(C)cc2)cc1	.	20.6µM	18.4µM	.	-	.
